# Target: T1, ELF5 (Homo sapiens, UniProt Q9UKW6-2 1-255)
# T1 sequence: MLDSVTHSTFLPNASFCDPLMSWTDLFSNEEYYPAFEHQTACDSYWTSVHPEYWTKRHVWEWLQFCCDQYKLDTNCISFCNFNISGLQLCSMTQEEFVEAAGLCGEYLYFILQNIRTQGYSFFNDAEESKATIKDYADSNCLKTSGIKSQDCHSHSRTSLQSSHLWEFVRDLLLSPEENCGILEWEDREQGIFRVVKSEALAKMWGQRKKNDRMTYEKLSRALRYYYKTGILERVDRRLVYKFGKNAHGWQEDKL
# Assay: DAPPL (digital affinity profiling via proximity ligation, sequencing); 10 mM Tris-HCl pH 7.5, 50 mM NaCl, 1 mM DTT, 4% glycerol, room temperature, 30 min; GST-TFs on glutathione beads, 16-mer random dsDNA library, 0.1% formaldehyde crosslink after washing; high values mean tight binding
# Settings: protein: recombinant; tags: N-terminal GST; dsDNA, one strand shown
# Summary of the method: (§1)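 Pools of DNA-barcoded human transcription factors, expressed in yeast as GST fusions on glutathione beads and combined with a tag-only sample, were incubated with 200 nmole of a 16-mer random double-stranded DNA library. Incubation took 30 min at room temperature in Tris/NaCl/DTT/glycerol buffer and was followed by washing, 0.1% formaldehyde crosslinking, proximity ligation (BsaI/T4 ligase, 1 h, 37 °C), PCR amplification and sequencing on an Illumina NextSeq500. Binding signal is the ratio of a hexamer's read frequency for a factor to its frequency for the tag-only sample.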
row,Sequence,binding signal
1,TCCCCA,"1.46 fold enrichment (6-mer frequency, TF over GST control)"
2,TAGAAG,"1.12 fold enrichment (6-mer frequency, TF over GST control)"
3,CAATCA,"1.1 fold enrichment (6-mer frequency, TF over GST control)"
4,AATGAA,"1.22 fold enrichment (6-mer frequency, TF over GST control)"
5,TCACCC,"1.07 fold enrichment (6-mer frequency, TF over GST control)"
6,CGTTAT,"1.05 fold enrichment (6-mer frequency, TF over GST control)"
7,ACACAA,"1.17 fold enrichment (6-mer frequency, TF over GST control)"
8,CTCACC,"1.15 fold enrichment (6-mer frequency, TF over GST control)"
9,GTAATT,"1.28 fold enrichment (6-mer frequency, TF over GST control)"
10,CCAATG,"1.05 fold enrichment (6-mer frequency, TF over GST control)"
11,CCCCGC,"1.07 fold enrichment (6-mer frequency, TF over GST control)"
12,ACGACA,"1.18 fold enrichment (6-mer frequency, TF over GST control)"
13,CGCTGC,"1.07 fold enrichment (6-mer frequency, TF over GST control)"
14,CGTTCC,"1.65 fold enrichment (6-mer frequency, TF over GST control)"
15,ATTCCA,"1.15 fold enrichment (6-mer frequency, TF over GST control)"
16,TTGTAC,"1.23 fold enrichment (6-mer frequency, TF over GST control)"
17,CACATT,"1.13 fold enrichment (6-mer frequency, TF over GST control)"
18,GCTACA,"1.19 fold enrichment (6-mer frequency, TF over GST control)"
19,GGTTCC,"1.75 fold enrichment (6-mer frequency, TF over GST control)"
20,CAGGAT,"1.28 fold enrichment (6-mer frequency, TF over GST control)"

# Target: T2, ETV3 (Homo sapiens, UniProt P41162-2 1-143)
# T2 sequence: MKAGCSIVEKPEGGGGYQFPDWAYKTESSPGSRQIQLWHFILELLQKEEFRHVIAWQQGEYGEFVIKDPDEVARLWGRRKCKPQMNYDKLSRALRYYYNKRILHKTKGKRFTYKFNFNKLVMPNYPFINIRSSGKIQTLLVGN
# Assay: as above
# Settings: protein: recombinant; tags: N-terminal GST; dsDNA, one strand shown
# Summary of the method: as §1
row,Sequence,binding signal
1,TTCCCT,"1.75 fold enrichment (6-mer frequency, TF over GST control)"
2,ACAACC,"1.29 fold enrichment (6-mer frequency, TF over GST control)"
3,CCCTCT,"1.4 fold enrichment (6-mer frequency, TF over GST control)"
4,GTTGCA,"1.14 fold enrichment (6-mer frequency, TF over GST control)"
5,CCGAAA,"1.19 fold enrichment (6-mer frequency, TF over GST control)"
6,ATGGCT,"1.33 fold enrichment (6-mer frequency, TF over GST control)"
7,GTGGCT,"1.12 fold enrichment (6-mer frequency, TF over GST control)"
8,GTTTTA,"1.21 fold enrichment (6-mer frequency, TF over GST control)"
9,TTGGCC,"1.05 fold enrichment (6-mer frequency, TF over GST control)"
10,GTAGCA,"1.05 fold enrichment (6-mer frequency, TF over GST control)"
11,CTGGTC,"1.24 fold enrichment (6-mer frequency, TF over GST control)"
12,TTTGGC,"1.21 fold enrichment (6-mer frequency, TF over GST control)"
13,CCTTGT,"1.31 fold enrichment (6-mer frequency, TF over GST control)"
14,TCTGGT,"1.29 fold enrichment (6-mer frequency, TF over GST control)"
15,CTTGTT,"1.2 fold enrichment (6-mer frequency, TF over GST control)"
16,GCTTAT,"1.2 fold enrichment (6-mer frequency, TF over GST control)"
17,CCGCCC,"1.36 fold enrichment (6-mer frequency, TF over GST control)"
18,CACGCC,"1.2 fold enrichment (6-mer frequency, TF over GST control)"
19,CCACGA,"1.02 fold enrichment (6-mer frequency, TF over GST control)"
20,TGGCAA,"1.12 fold enrichment (6-mer frequency, TF over GST control)"

row,Sequence,binding signal
1,TCCCCA,"1.36 fold enrichment (6-mer frequency, TF over GST control)"
2,TAGAAG,"1.12 fold enrichment (6-mer frequency, TF over GST control)"
3,CAATCA,"1.1 fold enrichment (6-mer frequency, TF over GST control)"
4,AATGAA,"1.17 fold enrichment (6-mer frequency, TF over GST control)"
5,TCACCC,"1.14 fold enrichment (6-mer frequency, TF over GST control)"
6,CGTTAT,"1.18 fold enrichment (6-mer frequency, TF over GST control)"
7,ACACAA,"1.13 fold enrichment (6-mer frequency, TF over GST control)"
8,CTCACC,"1.14 fold enrichment (6-mer frequency, TF over GST control)"
9,GTAATT,"1.18 fold enrichment (6-mer frequency, TF over GST control)"
10,CCAATG,"1.15 fold enrichment (6-mer frequency, TF over GST control)"
11,CCCCGC,"1.14 fold enrichment (6-mer frequency, TF over GST control)"
12,ACGACA,"1.08 fold enrichment (6-mer frequency, TF over GST control)"
13,CGCTGC,"1.13 fold enrichment (6-mer frequency, TF over GST control)"
14,CGTTCC,"1.41 fold enrichment (6-mer frequency, TF over GST control)"
15,ATTCCA,"1.15 fold enrichment (6-mer frequency, TF over GST control)"
16,TTGTAC,"1.44 fold enrichment (6-mer frequency, TF over GST control)"
17,CACATT,"1.12 fold enrichment (6-mer frequency, TF over GST control)"
18,GCTACA,"1.17 fold enrichment (6-mer frequency, TF over GST control)"
19,GGTTCC,"1.71 fold enrichment (6-mer frequency, TF over GST control)"
20,CAGGAT,"1.22 fold enrichment (6-mer frequency, TF over GST control)"

# Target: ETV6 (Homo sapiens, UniProt P41212 1-452)
# Sequence (P41212 whole entry): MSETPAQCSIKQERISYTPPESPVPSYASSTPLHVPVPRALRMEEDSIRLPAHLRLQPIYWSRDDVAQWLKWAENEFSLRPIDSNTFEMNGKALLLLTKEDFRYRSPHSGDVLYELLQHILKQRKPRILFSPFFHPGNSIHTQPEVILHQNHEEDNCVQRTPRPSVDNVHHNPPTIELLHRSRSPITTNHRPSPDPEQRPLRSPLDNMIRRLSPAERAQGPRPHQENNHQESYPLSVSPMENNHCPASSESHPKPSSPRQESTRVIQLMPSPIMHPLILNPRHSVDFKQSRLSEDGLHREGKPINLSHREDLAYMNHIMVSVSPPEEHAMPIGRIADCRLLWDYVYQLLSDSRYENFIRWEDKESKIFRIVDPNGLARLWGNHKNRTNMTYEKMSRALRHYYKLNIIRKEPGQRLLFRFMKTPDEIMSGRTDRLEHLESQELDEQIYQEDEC
# Assay: as above
# Settings: protein: recombinant; tags: N-terminal GST; dsDNA, one strand shown
# Summary of the method: as §1
row,Sequence,binding signal
1,TTCCCT,"1.66 fold enrichment (6-mer frequency, TF over GST control)"
2,ACAACC,"1.28 fold enrichment (6-mer frequency, TF over GST control)"
3,CCCTCT,"1.31 fold enrichment (6-mer frequency, TF over GST control)"
4,GTTGCA,"1.11 fold enrichment (6-mer frequency, TF over GST control)"
5,CCGAAA,"1.28 fold enrichment (6-mer frequency, TF over GST control)"
6,ATGGCT,"1.38 fold enrichment (6-mer frequency, TF over GST control)"
7,GTGGCT,"1.07 fold enrichment (6-mer frequency, TF over GST control)"
8,GTTTTA,"1.13 fold enrichment (6-mer frequency, TF over GST control)"
9,TTGGCC,"1.05 fold enrichment (6-mer frequency, TF over GST control)"
10,GTAGCA,"1.03 fold enrichment (6-mer frequency, TF over GST control)"
11,CTGGTC,"1.08 fold enrichment (6-mer frequency, TF over GST control)"
12,TTTGGC,"1.26 fold enrichment (6-mer frequency, TF over GST control)"
13,CCTTGT,"1.06 fold enrichment (6-mer frequency, TF over GST control)"
14,TCTGGT,"1.17 fold enrichment (6-mer frequency, TF over GST control)"
15,CTTGTT,"1.12 fold enrichment (6-mer frequency, TF over GST control)"
16,GCTTAT,"1.23 fold enrichment (6-mer frequency, TF over GST control)"
17,CCGCCC,"1.39 fold enrichment (6-mer frequency, TF over GST control)"
18,CACGCC,"1.17 fold enrichment (6-mer frequency, TF over GST control)"
19,CCACGA,"1.01 fold enrichment (6-mer frequency, TF over GST control)"
20,TGGCAA,"1.28 fold enrichment (6-mer frequency, TF over GST control)"

row,Sequence,binding signal
1,TCCCCA,"1.26 fold enrichment (6-mer frequency, TF over GST control)"
2,TAGAAG,"1.17 fold enrichment (6-mer frequency, TF over GST control)"
3,CAATCA,"1.16 fold enrichment (6-mer frequency, TF over GST control)"
4,AATGAA,"1.23 fold enrichment (6-mer frequency, TF over GST control)"
5,TCACCC,"1.05 fold enrichment (6-mer frequency, TF over GST control)"
6,CGTTAT,"1.09 fold enrichment (6-mer frequency, TF over GST control)"
7,ACACAA,"1.2 fold enrichment (6-mer frequency, TF over GST control)"
8,CTCACC,"1.08 fold enrichment (6-mer frequency, TF over GST control)"
9,GTAATT,"1.3 fold enrichment (6-mer frequency, TF over GST control)"
10,CCAATG,"1.14 fold enrichment (6-mer frequency, TF over GST control)"
11,CCCCGC,"1.16 fold enrichment (6-mer frequency, TF over GST control)"
12,ACGACA,"1.22 fold enrichment (6-mer frequency, TF over GST control)"
13,CGCTGC,"1.18 fold enrichment (6-mer frequency, TF over GST control)"
14,CGTTCC,"1.42 fold enrichment (6-mer frequency, TF over GST control)"
15,ATTCCA,"1.19 fold enrichment (6-mer frequency, TF over GST control)"
16,TTGTAC,"1.48 fold enrichment (6-mer frequency, TF over GST control)"
17,CACATT,"1.15 fold enrichment (6-mer frequency, TF over GST control)"
18,GCTACA,"1.17 fold enrichment (6-mer frequency, TF over GST control)"
19,GGTTCC,"1.55 fold enrichment (6-mer frequency, TF over GST control)"
20,CAGGAT,"1.19 fold enrichment (6-mer frequency, TF over GST control)"

# Source: article PMC7862700, “An all-to-all approach to the identification of sequence-specific readers for epigenetic DNA modifications on cytosine”
